± gives the standard deviation of the averaged measurements.

The test system of one assay is IL-6-GFP PC-9GR. In words: cell viability (CCK-8 OD) relative to DMSO control (fraction of control); higher = more viable cells. The settings on record: compound concentration: 10 uM; treatment time: 48 h. The procedure, abridged:
(§1)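 In 96-well plates, 3000 cells/well of PC-9 or PC-9GR lung cancer cells with lentiviral IL-6-GFP overexpression received each compound of a purchased 510-compound library at a final 10 μM for 48 h. Viability, measured by CCK-8 absorbance, is each well's optical density relative to the vehicle control well. Data come from two independent replicates.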

A further assay has as its system IL-6-GFP PC-9. Described as above. The settings on record: compound concentration: 10 uM; treatment time: 48 h. A digest of the protocol: as §1

For the compound `Cc1c(-c2ccc(-c3ccccc3F)cc2)nc2ccc(F)cc2c1C(=O)O` [Brequinar], the results for the cell viability in the assay on IL-6-GFP PC-9GR and in the assay on IL-6-GFP PC-9 were 0.402 ± 0.11 and 0.42356 ± 0.00032, respectively.

As to `Nc1n[n+]([O-])c2ccccc2[n+]1[O-]` [Tirapazamine], the results for the cell viability in the assay with IL-6-GFP PC-9GR and in the assay with IL-6-GFP PC-9 were 1.09 ± 0.25 and 0.676 ± 0.12, respectively.

In the case of `CCC(C)C(=O)OC1CC(O)C=C2C=CC(C)C(CCC(O)CC(O)CC(=O)[O-])C21.[Na+]` (stereo not given) [Pravastatin sodium], the cell viability with IL-6-GFP PC-9GR is 0.932 ± 0.038; with IL-6-GFP PC-9 it was 1.17 ± 0.016.

For the compound `C/C=C(/C(=C/C)c1ccc(O)cc1)c1ccc(O)cc1` [Dienestrol], the cell viability in the assay on IL-6-GFP PC-9GR was found to be 1.06 ± 0.025; in the assay with IL-6-GFP PC-9 it was 1.16 ± 0.093.

Consider `O=C([O-])Cc1ccccc1Nc1c(Cl)cccc1Cl.[K+]` [Diclofenac Potassium], for which the cell viability was determined as 1.25 ± 0.21 in the assay on IL-6-GFP PC-9GR and 1.13 ± 0.18 in the assay on IL-6-GFP PC-9.

For the compound `C/C=C(/C)C(=O)OC1C(OC(C)=O)C2(CO)C(O)CC3(C)C(=CCC4C5(C)CCC(OC6OC(C(=O)O)C(OC7OC(CO)C(O)C(O)C7O)C(O)C6OC6OC(CO)C(O)C(O)C6O)C(C)(CO)C5CCC43C)C2CC1(C)C` (stereo not given) [Escin], the cell viability with IL-6-GFP PC-9GR stood at 0.999 ± 0.079; in the assay with IL-6-GFP PC-9 it was 1.14 ± 0.22.

With `COC1CC2CCC(C)C(O)(O2)C(=O)C(=O)N2CCCCC2C(=O)OC(C(C)CC2CCC(OCCO)C(OC)C2)CC(=O)C(C)/C=C(\C)C(O)C(OC)C(=O)C(C)CC(C)/C=C/C=C/C=C/1C` (stereo not given) [Everolimus (RAD001)], the results for the cell viability in the assay with IL-6-GFP PC-9GR and in the assay with IL-6-GFP PC-9 were 0.985 ± 0.068 and 0.66 ± 0.29, respectively.

Turning to `CC(=O)OCC(CCn1cnc2cnc(N)nc21)COC(C)=O` [Famciclovir], the cell viability in the assay with IL-6-GFP PC-9GR was found to be 1.32 ± 0.15; in the assay with IL-6-GFP PC-9, 1.26 ± 0.18.

As to `CC(O)CO.CCOc1ccc(Cc2cc(C3OC(CO)C(O)C(O)C3O)ccc2Cl)cc1.O` (stereo not given) [Dapagliflozin propanediol monohydrate], the results for the cell viability in the assay on IL-6-GFP PC-9GR and with IL-6-GFP PC-9 were 1.07 ± 0.13 and 1.14 ± 0.11, respectively.

With `CN1CCC(=C2c3ccccc3CCc3sccc32)CC1.O=C(O)CC(O)C(=O)O` [Pizotifen Malate], the cell viability in the assay with IL-6-GFP PC-9GR was 1.41 ± 0.064; in the assay on IL-6-GFP PC-9 it was 1.22 ± 0.16.

Take `CN(C)C(=O)COC(=O)Cc1ccc(OC(=O)c2ccc(NC(=N)N)cc2)cc1.CS(=O)(=O)O` [Camostat Mesilate]: the results for the cell viability with IL-6-GFP PC-9GR and with IL-6-GFP PC-9 were 0.986 ± 0.098 and 1.13 ± 0.049, respectively.

Regarding `Cc1ccc(C(C)C)cc1` [p-Cymene], the cell viability in the assay on IL-6-GFP PC-9GR was 0.822 ± 0.24; in the assay on IL-6-GFP PC-9, 1.249 ± 0.011.

On to `Cl.c1ccc2c(c1)CCCC2C1=NCCN1` (stereo not given) [Tetrahydrozoline HCl], for which the cell viability was found to be 0.987 ± 0.049 in the assay on IL-6-GFP PC-9GR and 1.13 ± 0.15 with IL-6-GFP PC-9.

Consider `CNCC(O)C(O)C(O)C(O)CO.Cc1c(Nc2ncccc2C(=O)O)cccc1C(F)(F)F` [Flunixin Meglumin], for which the cell viability amounted to 1.15 ± 0.12 in the assay on IL-6-GFP PC-9GR and 0.964 ± 0.087 with IL-6-GFP PC-9.

`CCCCOC(=O)c1ccccc1Nc1cccc(C(F)(F)F)c1` [Ufenamate]: the results for the cell viability in the assay with IL-6-GFP PC-9GR and with IL-6-GFP PC-9 were 0.8299 ± 0.0043 and 0.992 ± 0.24, respectively.

As for `O=C(c1ccc(OCCN2CCCCC2)cc1)c1c(-c2ccc(O)cc2)sc2cc(O)ccc12` [Raloxifene], the cell viability amounted to 0.849 ± 0.1 with IL-6-GFP PC-9GR and 1.08 ± 0.11 with IL-6-GFP PC-9.

Turning to `CC1(C(=O)O)CCC2(C)CCC3(C)C(=CC(=O)C4C5(C)CCC(OC6OC(C(=O)O)C(O)C(O)C6OC6OC(C(=O)O)C(O)C(O)C6O)C(C)(C)C5CCC43C)C2C1` (stereo not given) [Glycyrrhizin (Glycyrrhizic Acid)], the cell viability came out at 1.47 ± 0.11 with IL-6-GFP PC-9GR and 1.29 ± 0.022 with IL-6-GFP PC-9.

On to `O=NN(CCCl)C(=O)NC1CCCCC1` [Lomustine], for which the cell viability in the assay on IL-6-GFP PC-9GR was 1.05 ± 0.07; with IL-6-GFP PC-9, 0.9506 ± 0.0079.

Take `CC(NCc1ccc(OCc2cccc(F)c2)cc1)C(N)=O.CS(=O)(=O)O` (stereo not given) [Safinamide Mesylate]: the cell viability with IL-6-GFP PC-9GR is 1.27 ± 0.017; in the assay with IL-6-GFP PC-9, 0.749 ± 0.14.

For the compound `C=CC1CC1(NC(=O)C1CC(Oc2ncc(OC)c3ccc(Cl)cc23)CN1C(=O)C(NC(=O)OC(C)(C)C)C(C)(C)C)C(=O)NS(=O)(=O)C1CC1` (stereo not given) [Asunaprevir], the cell viability in the assay with IL-6-GFP PC-9GR was found to be 1.24 ± 0.26; in the assay with IL-6-GFP PC-9, 1.05 ± 0.46.

Turning to `CCOc1ccccc1OCCNC(C)Cc1ccc(OC)c(S(N)(=O)=O)c1` (stereo not given) [Tamsulosin], the figures for the cell viability in the assay with IL-6-GFP PC-9GR and in the assay on IL-6-GFP PC-9 were 1.37 ± 0.042 and 1.316 ± 0.0058, respectively.

As for `O=c1[nH]cc(F)c(=O)[nH]1` [Fluorouracil (5-Fluoracil, 5-FU)], the cell viability with IL-6-GFP PC-9GR was found to be 0.731 ± 0.011; with IL-6-GFP PC-9, 0.537 ± 0.12.

Take `C=CC1=C(C)c2cc3nc(cc4[nH]c(cc5[nH]c(cc1n2)c(C)c5C=C)c(C)c4CCC(=O)O)C(CCC(=O)O)=C3C` [Protoporphyrin IX]: the cell viability in the assay on IL-6-GFP PC-9GR stood at 0.345 ± 0.26; in the assay with IL-6-GFP PC-9, 0.995 ± 0.17.

Turning to `NC(CO)(CO)CO.O=C(c1ccccc1)c1ccc2n1CCC2C(=O)O` (stereo not given) [Ketorolac tromethamine salt], the cell viability in the assay with IL-6-GFP PC-9GR was determined as 0.948 ± 0.075; with IL-6-GFP PC-9, 1.05 ± 0.19.

Turning to `Nc1nc(CC(=O)Nc2ccc(CCNCC(O)c3ccccc3)cc2)cs1` (stereo not given) [Mirabegron], the cell viability with IL-6-GFP PC-9GR came to 1.09 ± 0.19; with IL-6-GFP PC-9 it was 0.791 ± 0.035.

As to `CC12C=CC(=O)C=C1CCC1C3CC(O)C(O)(C(=O)CO)C3(C)CC(O)C12F` (stereo not given) [Triamcinolone], the cell viability in the assay on IL-6-GFP PC-9GR stood at 1.06 ± 0.13; with IL-6-GFP PC-9 it was 0.805 ± 0.086.

For the compound `N#CC1CC2CC2N1C(=O)C(N)C12CC3CC(CC(O)(C3)C1)C2.O` (stereo not given) [Saxagliptin hydrate], the values for the cell viability with IL-6-GFP PC-9GR and with IL-6-GFP PC-9 were 0.79 ± 0.18 and 1.14 ± 0.091, respectively.

On to `CCC1/C=C(\C)CC(C)CC(OC)C2OC(O)(C(=O)C(=O)N3CCCCC3C(=O)OC(/C(C)=C/C3CCC(Cl)C(OC)C3)C(C)C(O)CC1=O)C(C)CC2OC` (stereo not given) [Pimecrolimus], for which the cell viability stood at 1 ± 0.18 in the assay with IL-6-GFP PC-9GR and 1.02 ± 0.071 with IL-6-GFP PC-9.

For the compound `CC1=C(CC(=O)O)c2cc(F)ccc2/C1=C\c1ccc(S(C)=O)cc1` (stereo not given) [Sulindac], the cell viability came out at 1.12 ± 0.075 with IL-6-GFP PC-9GR and 0.821 ± 0.32 in the assay with IL-6-GFP PC-9.

In the case of `Nc1cc(C(Cl)=C(Cl)Cl)c(S(N)(=O)=O)cc1S(N)(=O)=O` [Clorsulon], the results for the cell viability in the assay on IL-6-GFP PC-9GR and in the assay on IL-6-GFP PC-9 were 1.21 ± 0.16 and 1.08 ± 0.11, respectively.

Source of the values: the supplement of paper PMC8866396.
